# PubChem BioAssay (Tox21)
# Records with an inconclusive call do not appear. A call without a number means that no potency is given here. Values without a mark were called inactive. Calls of active or inactive are those of the source. Unless noted, the call rests on the fitted dose curve; in most records, active means well fitted curve in the direction sought with a large enough effect in the repeat runs; inconclusive means weak or mixed curves; inactive means no such curve, though single readings can be large; an effect the other way counts as inactive or inconclusive.
# Experiments:
# [1] = qHTS assay to identify aromatase inhibitors - cell viability counter screen (AID 743084);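 further: cells stimulated with testosterone during compound exposure; nearly all actives have a fitted effect of over 55% in size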
# [2] = target: Aryl hydrocarbon receptor (Homo sapiens) (UniProt P35869); test: qHTS assay to identify small molecule that activate the aryl hydrocarbon receptor (AhR) signaling pathway (AID 743085); further: nearly all actives have a fitted effect of over 15% in size; further: potency means the concentration at half of the fitted maximal effect;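 on activation: HG2L7.5c1 human HepG2 liver cells with stably integrated DRE-driven firefly reporter; series mostly up to about 70 µM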
# Outline: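 Measured in HG2L7.5c1 cells: CellTiter-Fluor signal (30 min incubation, 37C) for viability, then luciferase luminescence (30 min, room temperature). Compound contact time was 24 h at 37C, following a 5 h pre-incubation.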
# [3] = qHTS assay to identify small molecule that activate the aryl hydrocarbon receptor (AhR) signaling pathway - cell viability counter screen (AID 743086);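 further: HepG2 liver cells carrying the AhR DRE luciferase reporter; series mostly up to about 70 µM; nearly all actives have a fitted effect of over 45% in size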
# Outline: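 Cytotoxicity counter screen: CellTiter-Fluor signal (30 min, 37 C) in 4000 HepG2 cells/well carrying the DRE-luciferase reporter, following 24 h compound exposure at 37 C.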
# [4] = target: Peroxisome proliferator-activated receptor gamma (Homo sapiens) (UniProt P37231); test: qHTS assay to identify small molecule agonists of the peroxisome proliferator-activated receptor gamma (PPARg) signaling pathway (AID 743094; active means well fitted activation curve with a large enough effect in the signal ratio in the repeat runs, not every such curve was filed as active; the % refers to the signal ratio)
# Outline: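 GeneBLAzer PPARg UAS-bla HEK293H cells carrying a stably integrated beta-lactamase reporter were pre-incubated 5 h at 37C, then exposed to compounds in DMSO for 17 h at 37C; LiveBLAzer B/G FRET substrate was added for 1 h at room temperature and fluorescence read.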
# [5] = target: Peroxisome proliferator-activated receptor gamma (Homo sapiens) (UniProt P37231); test: qHTS assay to identify small molecule antagonists of the peroxisome proliferator-activated receptor gamma (PPARg) signaling pathway (AID 743191; calls by dose curve; further: series mostly up to about 63 µM; nearly all actives have a fitted effect of over 30% in size)
# Outline: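 Beta-lactamase reporter under UAS control in HEK293H PPARg-bla cells; compound treatment 17 h at 37C. Read-out: fluorescence intensity after 1 h room-temperature incubation with LiveBLAzer B/G FRET substrate.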
# [6] = qHTS assay to identify small molecule antagonists of the peroxisome proliferator-activated receptor gamma (PPARg) signaling pathway - cell viability counter screen (AID 743194); further: nearly all actives have a fitted effect of over 55% in size
# Outline: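 Viability was measured as CellTiter-Glo luminescence in GeneBLAzer PPARg UAS-bla HEK293H cells. These cells had been exposed 17 h at 37 C to compounds together with rosiglitazone at 50 nM final, with the beta-lactamase readout taken in the same wells.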
# [7] = qHTS assay for small molecule agonists of the antioxidant response element (ARE) signaling pathway (AID 743202; active means well fitted activation curve with a large enough effect in the signal ratio in the repeat runs, not every such curve was filed as active; the % refers to the signal ratio; further: potency means the concentration at half of the fitted maximal effect)
# Outline: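 Quantitative high-throughput format in HepG2 cells bearing an integrated ARE-beta-lactamase reporter. Compound exposure lasted 16 h at 37 C, and fluorescence was read 2 h after adding LiveBLAzer B/G substrate at room temperature.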
# [8] = qHTS assay for small molecule agonists of the antioxidant response element (ARE) signaling pathway - cell viability counter screen (AID 743203; calls by dose curve; further: nearly all actives have a fitted effect of over 55% in size)
# Outline: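 CellSensor ARE-bla HepG2 cells, 2,000 per well, rested 5 hrs at 37C/5% CO2, then exposed to compound in DMSO for 16 hrs; viability read as CellTiter-Glo luminescence after 30 min at room temperature, in the reporter wells.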
# [9] = qHTS assay for small molecule activators of the heat shock response signaling pathway - cell viability counter screen (AID 743209); further: nearly all actives have a fitted effect of over 50% in size
# Outline: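 CellSensor HSE-bla HeLa cells, plated overnight at 37 C/5% CO2, were exposed to compounds in DMSO for 5 h at 37 C. Viability was then read in the same wells by CellTiter-Glo luminescence after 30 min at room temperature.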
# [10] = qHTS assay for small molecule activators of the heat shock response signaling pathway (AID 743210; active means well fitted activation curve with a large enough effect in the signal ratio in the repeat runs, with a control signal flat, not every such curve was filed as active; the % refers to the signal ratio;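 further: HeLa cells with beta-lactamase reporter driven by heat shock elements; series mostly up to about 63 µM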)
# Outline: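 HeLa HSE-bla cells, overnight plating; cpd in DMSO 5 h, 37 C; LiveBLAzer B/G FRET substrate 2.5 h RT; fluorescence intensity read.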
# Aryl hydrocarbon receptor (Homo sapiens), sequence (P35869 whole entry, looked up): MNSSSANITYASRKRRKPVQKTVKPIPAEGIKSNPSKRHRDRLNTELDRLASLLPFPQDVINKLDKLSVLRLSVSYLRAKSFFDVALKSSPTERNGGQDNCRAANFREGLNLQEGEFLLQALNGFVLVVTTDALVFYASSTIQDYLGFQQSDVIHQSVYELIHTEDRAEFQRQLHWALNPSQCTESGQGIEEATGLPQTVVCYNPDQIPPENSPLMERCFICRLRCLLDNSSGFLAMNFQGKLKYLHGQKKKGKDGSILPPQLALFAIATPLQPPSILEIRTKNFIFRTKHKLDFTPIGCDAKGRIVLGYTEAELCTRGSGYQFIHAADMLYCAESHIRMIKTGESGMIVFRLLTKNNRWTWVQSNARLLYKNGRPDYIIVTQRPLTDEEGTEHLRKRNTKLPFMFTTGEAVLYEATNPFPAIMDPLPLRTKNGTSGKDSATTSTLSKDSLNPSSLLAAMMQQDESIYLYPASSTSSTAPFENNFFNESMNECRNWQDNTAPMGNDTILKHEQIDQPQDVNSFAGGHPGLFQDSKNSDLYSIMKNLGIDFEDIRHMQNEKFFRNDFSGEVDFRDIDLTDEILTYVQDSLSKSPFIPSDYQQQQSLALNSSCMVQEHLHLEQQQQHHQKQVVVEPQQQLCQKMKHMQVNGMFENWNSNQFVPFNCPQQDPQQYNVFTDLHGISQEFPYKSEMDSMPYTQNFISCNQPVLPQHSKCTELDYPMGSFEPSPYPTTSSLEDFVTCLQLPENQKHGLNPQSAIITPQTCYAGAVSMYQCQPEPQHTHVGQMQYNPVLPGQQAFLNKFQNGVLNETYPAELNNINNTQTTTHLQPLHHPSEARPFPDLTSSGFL
# Peroxisome proliferator-activated receptor gamma (Homo sapiens), sequence (P37231 whole entry, looked up): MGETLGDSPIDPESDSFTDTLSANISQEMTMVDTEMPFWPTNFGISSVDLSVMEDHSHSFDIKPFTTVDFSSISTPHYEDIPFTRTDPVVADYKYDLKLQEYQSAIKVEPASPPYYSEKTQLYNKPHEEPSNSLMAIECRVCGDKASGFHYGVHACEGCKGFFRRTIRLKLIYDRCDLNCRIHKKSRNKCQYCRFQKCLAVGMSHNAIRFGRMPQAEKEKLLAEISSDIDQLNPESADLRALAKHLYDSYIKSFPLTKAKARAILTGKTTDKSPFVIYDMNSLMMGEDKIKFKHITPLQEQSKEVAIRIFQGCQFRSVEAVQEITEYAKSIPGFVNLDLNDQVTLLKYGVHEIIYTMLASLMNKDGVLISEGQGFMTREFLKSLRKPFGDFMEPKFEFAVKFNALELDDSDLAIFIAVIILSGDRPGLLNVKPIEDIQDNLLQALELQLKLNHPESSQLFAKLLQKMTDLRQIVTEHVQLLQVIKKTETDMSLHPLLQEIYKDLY
compound,measurement,setting,value
OCCNCc1ccccc1,Potency,[1],inactive
same,Potency,[2],inactive
same,Potency,[3],inactive
same,Potency,[4],inactive
same,Potency,[5],inactive
same,Potency,[6],inactive
same,Potency,[7],inactive
same,Potency,[8],inactive
same,Potency,[9],inactive
same,Potency,[10],inactive
Nc1cccc([N+](=O)[O-])c1,Potency,[1],inactive
same,Potency,[2],inactive
same,Potency,[3],inactive
same,Potency,[4],inactive
same,Potency,[5],inactive
same,Potency,[6],inactive
same,Potency,[7],inactive
same,Potency,[8],inactive
same,Potency,[10],inactive
O=C1CCC(=O)O1,Potency,[1],inactive
same,Potency,[2],inactive
same,Potency,[3],inactive
same,Potency,[4],inactive
same,Potency,[5],inactive
same,Potency,[6],inactive
same,Potency,[7],inactive
same,Potency,[8],inactive
same,Potency,[10],inactive
CN(C)CCN(Cc1ccccc1)c1ccccn1,Potency,[1],inactive
same,Potency,[2],inactive
same,Potency,[3],inactive
same,Potency,[4],inactive
same,Potency,[5],inactive
same,Potency,[6],inactive
same,Potency,[7],inactive
same,Potency,[8],inactive
same,Potency,[9],inactive
same,Potency,[10],inactive
C#CCN(C)CCCOc1ccc(Cl)cc1Cl,Potency,[1],inactive
same,Potency,[2],23.7 µM (active)
same,Potency,[3],inactive
same,Potency,[4],inactive
same,Potency,[5],inactive
same,Potency,[6],inactive
same,Potency,[7],15 µM (active)
same,Potency,[8],inactive
same,Potency,[9],inactive
same,Potency,[10],inactive
CC1CCC(=O)C1=O (stereo not drawn),Potency,[1],inactive
same,Potency,[2],inactive
same,Potency,[3],inactive
same,Potency,[4],inactive
same,Potency,[5],inactive
same,Potency,[6],inactive
same,Potency,[7],inactive
same,Potency,[8],inactive
same,Potency,[9],inactive
same,Potency,[10],inactive
O=C(NCCO[N+](=O)[O-])c1cccnc1,Potency,[1],inactive
same,Potency,[2],inactive
same,Potency,[3],inactive
same,Potency,[4],inactive
same,Potency,[5],inactive
same,Potency,[6],inactive
same,Potency,[7],inactive
same,Potency,[8],inactive
same,Potency,[10],inactive
O=C1C(O)=C(O)C(=O)C(O)=C1O,Potency,[1],inactive
same,Potency,[2],inactive
same,Potency,[3],inactive
same,Potency,[4],inactive
same,Potency,[5],inactive
same,Potency,[6],inactive
same,Potency,[7],inactive
same,Potency,[8],inactive
same,Potency,[9],inactive
same,Potency,[10],inactive
O=C(O)c1ccc(S(=O)(=O)O)cc1C(=O)O,Potency,[1],inactive
same,Potency,[2],inactive
same,Potency,[3],inactive
same,Potency,[4],inactive
same,Potency,[5],inactive
same,Potency,[6],inactive
same,Potency,[7],inactive
same,Potency,[8],inactive
same,Potency,[9],inactive
CCCCC(CC)COC(=O)CCCCCCCCC(=O)OCC(CC)CCCC (stereo not drawn),Potency,[1],inactive
same,Potency,[2],inactive
same,Potency,[3],inactive
same,Potency,[4],inactive
same,Potency,[5],inactive
same,Potency,[6],inactive
same,Potency,[7],inactive
same,Potency,[8],inactive
same,Potency,[9],inactive
same,Potency,[10],inactive
C=C1C(=C/C=C2\CCC[C@]3(C)[C@@H]([C@H](C)/C=C/[C@@H](O)C4CC4)CC[C@@H]23)C[C@@H](O)C[C@@H]1O,Potency,[1],inactive
same,Potency,[2],inactive
same,Potency,[3],inactive
O=C(O)CNCC(=O)O,"activity change, negative = cytotoxicity",[1],-0.604% [at 8.47 µM]
same,activation,[2],1.31% [at 8.47 µM]
same,"viability change, negative = cytotoxic",[3],-0.209% [at 8.47 µM]
same,activation,[4],0.605% [at 7.08 µM]
same,"ratio activity, negative = inhibition",[5],11.9% [at 5.95 µM]
same,"activity change, negative = cytotoxicity",[6],0.536% [at 5.95 µM]
same,activation,[7],-1.79% [at 8.36 µM]
same,"viability change, negative = cytotoxic",[8],1.43% [at 8.36 µM]
same,"activity change, negative = cytotoxicity",[9],4.62% [at 5.95 µM]
same,activation,[10],-0.342% [at 5.95 µM]
Cc1cccc(C)c1NC(=O)CN(CC(=O)O)CC(=O)O,Potency,[1],inactive
same,Potency,[2],inactive
same,Potency,[3],inactive
same,Potency,[4],inactive
same,Potency,[5],inactive
same,Potency,[6],inactive
same,Potency,[7],inactive
same,Potency,[8],inactive
same,Potency,[9],inactive
same,Potency,[10],inactive
CCCCCCCCCCCc1ccccc1,Potency,[1],inactive
same,Potency,[2],inactive
same,Potency,[3],inactive
same,Potency,[4],inactive
same,Potency,[5],inactive
same,Potency,[6],inactive
same,Potency,[7],inactive
same,Potency,[8],inactive
same,Potency,[9],inactive
same,Potency,[10],inactive
COC(C)OC,Potency,[1],inactive
same,Potency,[2],inactive
same,Potency,[3],inactive
same,Potency,[4],inactive
same,Potency,[5],inactive
same,Potency,[6],inactive
same,Potency,[7],inactive
same,Potency,[8],inactive
same,Potency,[9],inactive
same,Potency,[10],inactive
C[N+]1(CC2COC(c3ccccc3)(C3CCCCC3)O2)CCCCC1 (stereo not drawn),Potency,[1],inactive
same,Potency,[2],inactive
same,Potency,[3],inactive
same,Potency,[4],inactive
same,Potency,[5],inactive
same,Potency,[6],inactive
same,Potency,[7],inactive
same,Potency,[8],inactive
same,Potency,[9],inactive
same,Potency,[10],inactive
Cc1[nH]c(C)c(Cl)c(=O)c1Cl,Potency,[1],inactive
same,Potency,[2],inactive
same,Potency,[3],inactive
same,Potency,[4],inactive
same,Potency,[5],inactive
same,Potency,[6],inactive
same,Potency,[7],inactive
same,Potency,[8],inactive
same,Potency,[10],inactive
CC1OC(=O)C(C)OC1=O (stereo not drawn),Potency,[1],inactive
same,Potency,[2],inactive
same,Potency,[3],inactive
same,Potency,[4],inactive
same,Potency,[5],inactive
same,Potency,[6],inactive
same,Potency,[7],inactive
same,Potency,[8],inactive
same,Potency,[9],inactive
same,Potency,[10],inactive
Cc1c(N)cccc1[N+](=O)[O-],Potency,[1],inactive
same,Potency,[2],inactive
same,Potency,[3],inactive
same,Potency,[4],inactive
same,Potency,[5],inactive
same,Potency,[6],inactive
same,Potency,[7],inactive
same,Potency,[8],inactive
same,Potency,[9],inactive
same,Potency,[10],inactive
CCCCCCCCO[C@@H]1O[C@H](CO)[C@@H](O)[C@H](O)[C@H]1O,Potency,[1],inactive
same,Potency,[2],inactive
same,Potency,[3],inactive
same,Potency,[4],inactive
same,Potency,[5],inactive
same,Potency,[6],inactive
same,Potency,[7],inactive
same,Potency,[8],inactive
same,Potency,[9],inactive
same,Potency,[10],inactive
O=[N+]([O-])c1ccc2[nH]ncc2c1,Potency,[1],inactive
same,Potency,[2],inactive
same,Potency,[3],inactive
same,Potency,[4],inactive
same,Potency,[5],inactive
same,Potency,[6],inactive
same,Potency,[7],inactive
same,Potency,[8],inactive
same,Potency,[9],inactive
same,Potency,[10],inactive
CC(C)(C)Cl,Potency,[1],inactive
same,Potency,[2],inactive
same,Potency,[3],inactive
same,Potency,[4],inactive
same,Potency,[5],inactive
same,Potency,[6],inactive
same,Potency,[7],inactive
same,Potency,[8],inactive
same,Potency,[9],inactive
same,Potency,[10],inactive
CCCCC(CC)COC(=O)COc1ccc(Cl)cc1Cl (stereo not drawn),Potency,[1],inactive
same,Potency,[2],inactive
same,Potency,[3],inactive
same,Potency,[4],inactive
same,Potency,[5],inactive
same,Potency,[6],inactive
same,Potency,[7],inactive
same,Potency,[8],inactive
same,Potency,[9],inactive
same,Potency,[10],inactive
